Data on five compounds can be found in PubChem BioAssay.

Experiment [1] is described as follows: anti-His antibody binders, primary screen, artefact control for SMM control protein annotation, biochemical, small-molecule microarray, 635 nm fluorescence (AID 1128).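 Note: score merges feature fluorescence with signal-to-noise for each printed compound spot.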 The conditions noted are these: anti-His Alexa647 antibody binding, higher = more signal.
Experiment [2] relates to Human papillomavirus type 1a E7 protein (residues 1-88). Kind of experiment: HPV1a E7 small-molecule binders, primary screen, biochemical, small-molecule microarray, residues 1-88, 635 nm (AID 1129). The conditions noted are these: small-molecule microarray binding, fluorescence 635 nm; higher = more signal.
For experiment [3], the target named is Focal adhesion kinase 1 (Homo sapiens) (UniProt Q05397). Kind of experiment: small-molecule microarray binders of FAK, primary screen, biochemical, 635/667 nm fluorescence, BSA, DTT (AID 1130).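 Note: composite of spot emission at 667 nm and signal to noise over triplicate slides.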 The settings on record: PTK2 binding, 635 nm fluorescence, higher = more signal.
Experiment [4] relates to Fibrinogen (Alexa647-labelled). Kind of experiment: fibrinogen binders on compound microarrays, profiling panel, artefact control for SMM control-protein annotation, biochemical, small-molecule microarray, 635/667 nm fluorescence (AID 1131).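 Note: z-score merges 667 nm fluorescence with per-spot signal-to-noise over triplicate slides.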 The settings on record: fibrinogen-A647 binding fluorescence, higher = more signal.
Experiment [5] has as its target Follistatin (Homo sapiens) (UniProt P19883). Kind of experiment: follistatin binders on small-molecule microarrays, primary screen, biochemical, small-molecule microarray, 635/667 nm fluorescence (AID 1132). The conditions noted are these: FST binding, 635 nm fluorescence, higher = more signal.
Experiment [6] concerns the target Fibroblast growth factor 2 (Homo sapiens) (UniProt P09038). As to the kind of experiment: FGF2 binders on small-molecule microarrays, primary screen, biochemical, small-molecule microarray, 635/667 nm fluorescence (AID 1133). The conditions noted are these: small-molecule microarray binding, FGF2, fluorescence 635/667; higher = more signal.
Experiment [7] in a line: mitochondrial membrane potential change in A549 cells, profiling panel, cell-based, JC-1 fluorescence, basal, 24 h, 100 nL (AID 1138).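 Note: A549 lung adenocarcinoma cells under basal conditions with no added stimulus; test concentration not given here.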 The settings on record: higher = more signal.
The test system of another experiment is Lefty1. Kind of experiment: Lefty1 binders on small-molecule microarrays, primary screen, biochemical, small-molecule microarray, 635/667 nm fluorescence (AID 1139). The settings on record: small-molecule microarray binding, fluorescence 635/667; higher = more signal.
Experiment [8] has as its system wheat germ agglutinin (Triticum aestivum), Alexa647-labelled. As to the kind of experiment: wheat germ agglutinin binders on compound microarrays, profiling panel, artefact control for SMM control-protein annotation, biochemical, small-molecule microarray, 635/667 nm fluorescence (AID 1140).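 Note: score merges 667 nm feature emission with signal to noise over triplicate slides.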 The conditions noted are these: WGA-A647 binding, 635 nm fluorescence, higher = more signal.

Experiment [9] addresses Luciferin 4-monooxygenase (Photinus pyralis) (UniProt P08659). Kind of experiment: firefly luciferase enzyme inhibitors, primary screen, biochemical, luminescence, purified enzyme, 2006 set (AID 1141).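 Note: cell-free assay with purified firefly luciferase at 100 ng per well in PBS; test concentration not given here.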 The conditions noted are these: SteadyGlo luminescence, 30 min, higher = more signal, called active from +8 up or from −8 down.
The test system of experiment [10] is Wnt5a (protein binding on small-molecule microarray). As to the kind of experiment: Wnt5a binders on small-molecule microarray, primary screen, biophysical, 635/667 nm fluorescence (AID 1142).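 Note: fluorescence read at 667 nm with signal to noise per printed feature.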 The conditions noted are these: 635 nm fluorescence, higher = more signal.
Experiment [11] is described as follows: cell viability in Huh7 cells, primary screen, cytotoxicity control for HCV replication inhibitor project, CellTiter-Glo luminescence, basal, 48 h (AID 1143).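 Note: Huh7 hepatoma cells carrying a hepatitis C replication reporter with no stimulus; test concentration not given here.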 The settings on record: Huh7 HCV replicon, higher = more signal, called active from +8 up or from −8 down.
The nature of experiment [12]: P. aeruginosa biofilm formation inhibitors, primary screen, PAO1 strain, BacTiter-Glo luminescence, LB-PBS (AID 1144). The settings on record: 12 h, higher = more signal.
A short description of experiment [13]: CREB reporter modulators without forskolin, primary screen, cell-based, PC12, CRE-LacZ reporter, unstimulated (AID 1145). The conditions noted are these: no forskolin, luminescence, 4.5 h, higher = more signal, called active from +8 up or from −8 down.
The nature of experiment [14]: CREB reporter modulators under forskolin, primary screen, cell-based, PC12, CRE-LacZ reporter, forskolin-stimulated (AID 1146).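 Note: PC12 cells with 6xCRE LacZ reporter stimulated by forskolin 10 µM; beta-galactosidase reporter signal reflecting CREB driven transcription.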 The settings on record: luminescence, 4.5 h, higher = more signal, called active from +8 up or from −8 down.
For experiment [15], the target named is Streptavidin (Streptomyces avidinii) (UniProt P22629). Kind of experiment: streptavidin binders on small-molecule microarray, primary screen, artefact control for SMM compound annotation, biophysical, 635/667 nm fluorescence (AID 1147).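 Note: signal reflects streptavidin binding to arrayed compounds as a control protein.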 The conditions noted are these: streptavidin binding, higher = more signal.
Experiment [16] is described as follows: small-molecule binders of probe aInhba, primary screen, biochemical, small-molecule microarray, 635/667 nm fluorescence (AID 1148).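 Note: score merges 667nm spot fluorescence with signal-to-noise for antibody binding to printed compounds.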 The settings on record: higher = more signal.
For experiment [17], the target named is Torsin-1A (Homo sapiens) (UniProt O14656). As to the kind of experiment: torsin A binders from cell lysate, primary screen, small-molecule microarray, wild-type, 635/667 nm (AID 1149). The conditions noted are these: COS7 hTOR1A-WT lysate, 635 nm fluorescence, higher = more signal.
Experiment [18] has the same target. Kind of experiment: small-molecule binders of mutant TOR1A in lysate, primary screen, cell lysate, small-molecule microarray, COS7 lysate, 635/667 nm fluorescence (AID 1150).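 Note: score pools 667 nm emission and signal to noise measuring lysate protein binding.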 The settings on record: COS7 hTOR1A mutant lysate, 635 nm fluorescence, higher = more signal.
For experiment [19], the system named is Sonic hedgehog protein (Shh). As to the kind of experiment: small-molecule binders of Shh protein, primary screen, biochemical, small-molecule microarray, 635/667 nm fluorescence (AID 1151).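 Note: Shh protein binding to compounds spotted on small-molecule microarray slides; score combines spot fluorescence intensity with signal-to-noise across triplicate slides.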 The conditions noted are these: small-molecule microarray binding, 635 nm fluorescence; higher = more signal.

Activity calls are given as the source filed them. Unless noted, the rule behind the calls is not given here.

Sequence of Fibroblast growth factor 2 (Homo sapiens) (P09038 whole entry, looked up): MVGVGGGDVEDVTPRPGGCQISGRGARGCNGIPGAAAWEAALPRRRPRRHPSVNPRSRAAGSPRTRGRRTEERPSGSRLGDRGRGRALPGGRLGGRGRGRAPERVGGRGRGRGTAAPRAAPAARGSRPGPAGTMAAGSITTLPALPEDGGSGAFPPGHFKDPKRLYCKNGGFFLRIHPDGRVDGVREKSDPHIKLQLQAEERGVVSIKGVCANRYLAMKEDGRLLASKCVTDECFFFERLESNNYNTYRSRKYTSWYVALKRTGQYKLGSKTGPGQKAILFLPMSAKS
Sequence of Follistatin (Homo sapiens) (P19883 whole entry, looked up): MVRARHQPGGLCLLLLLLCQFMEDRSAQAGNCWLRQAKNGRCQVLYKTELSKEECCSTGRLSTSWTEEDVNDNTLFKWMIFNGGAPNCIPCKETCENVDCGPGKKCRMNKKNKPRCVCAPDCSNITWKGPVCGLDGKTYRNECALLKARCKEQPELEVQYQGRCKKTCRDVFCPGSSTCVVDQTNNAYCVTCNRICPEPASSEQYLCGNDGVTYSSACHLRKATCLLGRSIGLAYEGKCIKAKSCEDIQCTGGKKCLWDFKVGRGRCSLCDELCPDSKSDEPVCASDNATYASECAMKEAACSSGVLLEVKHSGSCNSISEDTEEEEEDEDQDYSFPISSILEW
Sequence of Torsin-1A (Homo sapiens) (O14656 whole entry, looked up): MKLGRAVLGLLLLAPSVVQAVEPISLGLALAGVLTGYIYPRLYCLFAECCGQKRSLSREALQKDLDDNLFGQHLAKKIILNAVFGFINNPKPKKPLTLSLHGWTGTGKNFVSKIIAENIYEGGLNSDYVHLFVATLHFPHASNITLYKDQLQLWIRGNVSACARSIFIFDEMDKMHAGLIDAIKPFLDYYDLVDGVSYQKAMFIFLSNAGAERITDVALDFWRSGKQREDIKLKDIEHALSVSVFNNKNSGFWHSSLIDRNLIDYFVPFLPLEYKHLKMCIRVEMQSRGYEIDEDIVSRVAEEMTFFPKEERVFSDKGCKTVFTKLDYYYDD
Sequence of Focal adhesion kinase 1 (Homo sapiens) (Q05397 whole entry, looked up): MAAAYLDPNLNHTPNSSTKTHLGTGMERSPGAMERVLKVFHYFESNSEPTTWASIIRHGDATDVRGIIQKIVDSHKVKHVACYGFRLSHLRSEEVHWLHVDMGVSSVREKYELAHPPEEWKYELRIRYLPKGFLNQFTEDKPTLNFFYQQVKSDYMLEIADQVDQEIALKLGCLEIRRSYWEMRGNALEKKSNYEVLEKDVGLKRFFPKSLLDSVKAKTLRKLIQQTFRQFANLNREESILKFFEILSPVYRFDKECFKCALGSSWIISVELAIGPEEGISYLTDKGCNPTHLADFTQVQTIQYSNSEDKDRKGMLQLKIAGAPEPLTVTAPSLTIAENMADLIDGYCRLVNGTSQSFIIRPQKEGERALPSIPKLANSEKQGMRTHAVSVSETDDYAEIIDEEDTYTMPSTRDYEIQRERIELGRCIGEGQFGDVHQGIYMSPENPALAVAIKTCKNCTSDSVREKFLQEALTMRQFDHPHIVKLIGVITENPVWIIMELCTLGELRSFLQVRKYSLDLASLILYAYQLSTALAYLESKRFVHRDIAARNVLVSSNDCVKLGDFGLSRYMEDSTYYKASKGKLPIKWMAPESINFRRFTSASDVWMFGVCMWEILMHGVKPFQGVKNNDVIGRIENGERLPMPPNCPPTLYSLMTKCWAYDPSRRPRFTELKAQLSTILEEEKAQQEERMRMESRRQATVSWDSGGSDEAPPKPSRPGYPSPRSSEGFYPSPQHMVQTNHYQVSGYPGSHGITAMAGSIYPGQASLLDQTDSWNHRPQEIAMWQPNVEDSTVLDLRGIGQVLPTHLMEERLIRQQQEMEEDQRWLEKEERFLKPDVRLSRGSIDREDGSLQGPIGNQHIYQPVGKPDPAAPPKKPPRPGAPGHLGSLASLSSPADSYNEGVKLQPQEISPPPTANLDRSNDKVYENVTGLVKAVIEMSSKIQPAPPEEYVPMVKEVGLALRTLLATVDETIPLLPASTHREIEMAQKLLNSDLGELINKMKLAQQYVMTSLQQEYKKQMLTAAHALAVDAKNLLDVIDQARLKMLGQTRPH
Sequence of Luciferin 4-monooxygenase (Photinus pyralis) (P08659 whole entry, looked up): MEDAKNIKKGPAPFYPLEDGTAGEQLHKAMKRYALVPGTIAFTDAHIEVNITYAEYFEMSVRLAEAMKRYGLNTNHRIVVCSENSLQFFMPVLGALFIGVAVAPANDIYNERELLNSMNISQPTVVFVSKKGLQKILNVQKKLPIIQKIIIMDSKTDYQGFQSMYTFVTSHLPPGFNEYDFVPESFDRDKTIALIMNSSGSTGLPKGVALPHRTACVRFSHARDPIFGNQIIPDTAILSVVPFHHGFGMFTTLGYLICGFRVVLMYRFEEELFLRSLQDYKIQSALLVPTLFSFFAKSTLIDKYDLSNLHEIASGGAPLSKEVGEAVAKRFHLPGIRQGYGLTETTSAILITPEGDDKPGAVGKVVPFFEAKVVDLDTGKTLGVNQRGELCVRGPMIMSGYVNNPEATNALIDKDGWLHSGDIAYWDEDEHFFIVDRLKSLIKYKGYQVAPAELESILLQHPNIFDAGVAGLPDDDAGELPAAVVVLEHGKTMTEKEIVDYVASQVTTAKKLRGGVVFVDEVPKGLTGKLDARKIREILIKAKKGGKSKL
Sequence of Streptavidin (Streptomyces avidinii) (P22629 whole entry, looked up): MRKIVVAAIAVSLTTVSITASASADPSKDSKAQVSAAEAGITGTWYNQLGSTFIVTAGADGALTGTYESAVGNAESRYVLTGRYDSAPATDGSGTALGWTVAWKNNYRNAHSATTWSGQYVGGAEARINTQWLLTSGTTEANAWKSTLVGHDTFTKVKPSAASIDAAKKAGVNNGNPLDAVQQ

Regarding `COc1ccc([C@H]2OC[C@@H]3CCC(=O)N32)cc1`, the composite z-score in experiment [1] stood at 0.822; in experiment [2], 1.02; in experiment [3], 0.0902; in experiment [4], 0.362; in [5] it was 0.886; in experiment [6], 0.031. For the same compound, the composite z-score with Lefty1 worked out at 1.36; in experiment [8], 0.329; in experiment [10], 0.279; in [15] it was 0.711; in [16] it was 0.114; in the experiment with Torsin-1A (Homo sapiens) [17], 1.08. For the same compound, the figures for the composite z-score (in the experiment with Torsin-1A (Homo sapiens) [18]; in [19]) were 0.214 and 0.79, respectively. Moreover, the z-score in experiment [7] was 0.779; in experiment [9], -0.699 (inactive); in [11] it was 0.638 (inactive); in experiment [12] it was 0.495 (inactive); in experiment [13] it was 1.2 (inactive); in experiment [14], 0.426 (inactive).

Consider `C=C(CCCC)/C(=C/C[C@H](OC(C)=O)c1ccc(OCCO)cc1)c1cnc2ccccc2c1`, for which the composite z-score in experiment [1] is 0.91; in experiment [2], 0.78; in [3], -0.115; in [4], 0.387; in [5], 0.735; in experiment [6], 0.623. The composite z-score in the experiment with Lefty1 was 1.15; in [8] it was 0.869; in experiment [10], 0.0824; in experiment [15], 0.535; in experiment [16], -0.0087; in the experiment with Torsin-1A (Homo sapiens) [17] it was 1.27. The composite z-score with Torsin-1A (Homo sapiens) [18] was determined as 0.671; in experiment [19], 1.8. Besides, the z-score is 0.649 in [7]; -0.126 (inactive) in [9]; -1.76 (inactive) in experiment [11]; -0.829 (inactive) in [12]; 2.59 (inactive) in [13]; 1.08 (inactive) in experiment [14].

For the compound `COCC(=C=CC[C@H](O)c1ccccc1OCCO)CCO`, the composite z-score in [1] was -0.69; in experiment [2], 0.268; in [3] it was 0.432; in [4] it was 0.869; in [5], 0.992; in experiment [6], 1.11. The composite z-score with Lefty1 is 1.15; in experiment [8] it was 1.14; in experiment [10], 0.0821; in experiment [15] it was -0.193; in experiment [16], 0.115; with Torsin-1A (Homo sapiens) [17], 0.871. The composite z-score with Torsin-1A (Homo sapiens) [18] was determined as 0.542; in [19], 1.09. For the same compound, the z-score in experiment [7] is 0.417; in experiment [9] it was 0.109 (inactive); in [11], -0.231 (inactive); in experiment [12], -0.109 (inactive); in [13] it was 2.48 (inactive); in [14] it was 1.01 (inactive).

Regarding `O[C@@H](Cc1ccccc1)[C@@H](/C=C/C1CC1)NCc1cccc(Cl)c1`, the composite z-score was 0.183 in experiment [1]; -0.431 in [2]; 0.314 in [3]; -1.7 in experiment [4]; -1.4 in experiment [5]; -1.99 in experiment [6]. Moreover, the composite z-score in the experiment on Lefty1 was -0.717; in experiment [8], 0.204; in experiment [10], -1.11; in experiment [15], -1; in experiment [16] it was -0.21; with Torsin-1A (Homo sapiens) [17], -1.12. The figures for the composite z-score (in the experiment with Torsin-1A (Homo sapiens) [18]; in experiment [19]) were -0.447 and -1, respectively. Besides, the z-score was -0.164 in experiment [7]; 0.585 (inactive) in [9]; -3.2 (inactive) in experiment [11]; -0.852 (inactive) in experiment [12]; 4.76 (inactive) in experiment [13]; -0.426 (inactive) in experiment [14].

For the compound `CC(C)NC(=O)[C@@]1(Cc2ccccc2I)c2ccccc2C(=O)N(Cc2ccccc2Cl)[C@H]1c1ccc(CO)cc1`, the composite z-score was determined as 2.99 in experiment [1]; 1.2 in experiment [2]; 0.252 in experiment [3]; 0.443 in experiment [4]; 1.19 in experiment [5]; 0.566 in [6]. Further, the composite z-score in the experiment with Lefty1 is 0.443; in experiment [8], 0.858; in [10], 0.361; in [15], 0.746; in experiment [16], -0.0557; in the experiment with Torsin-1A (Homo sapiens) [17] it was 0.214. In addition, the composite z-score in the experiment with Torsin-1A (Homo sapiens) [18] was 0.891; in experiment [19], 1. In addition, the z-score in experiment [7] was 1.46; in experiment [9], -0.577 (inactive); in [11], -2.21 (inactive); in experiment [12], 0.5 (inactive); in [13], -0.464 (inactive); in experiment [14], -0.0764 (inactive).
